The structures appear in SMILES notation. Records with an inconclusive call do not appear. Entries that show only a call come without a potency. The source made the active and inactive calls. Calls come from the whole dose curve; as a rule, active = well fitted cell-killing curve with a large enough effect in the repeat runs; inconclusive = weak or mixed curves, or effect the other way; inactive = no such curve, though single readings can be large or run the other way.
Potency is the fitted concentration of half-maximal effect.

This test is described as follows: qHTS assay to identify small molecule antagonists of the thyroid receptor (TR) signaling pathway - cell viability counter screen (AID 743064). Note: nearly all actives have a fitted effect of over 50% in size. The note with it: GH3.TRE-Luc viability, CellTiter-Fluor, 24 h; series mostly up to 70.3 µM. From the text:
National Center for Advancing Translational Sciences [NCATS]
NIH Chemical Genomics Center [NCGC]
U.S. Environmental Protection Agency [EPA]
National Institutes of Environmental Health Sciences [NIEHS]
National Toxicology Program [NTP]
U.S. Food and Drug Administration [FDA]
Thyroid receptor (TR), a nuclear hormone receptor, plays an important role in development, proliferation, differentiation, metabolism, brain function, and cardiovascular system. […] To profile the Tox21 10K compound library in TR signaling, a cell-based GH3-TRE-Luc assay (GH3.TRE-Luc cell line, developed by the laboratory of Dr. Albertinka J. Murk, Wageningen University) was used to measure the inhibition of TR. GH3 (rat pituitary tumor) cells stably expressing a TR activity sensor consisting of two TR response elements and a luciferase reporter gene. The cytotoxicity of the Tox21 compound library against the GH3.TRE-Luc cell line was tested in parallel by measuring the cell viability using CellTiter-Fluor assay (Promega, Madison, WI) in the same wells.
Tox21 Assay Protocol Summary:
GH3.TRE-Luc cells were dispensed at 1500 cells/4 uL/well into 1536-well white solid bottom plates using a Multidrop Combi dispenser (Thermo Fisher Scientific Inc., Waltham, MA). After the assay plates were incubated at 37 C for 4 hours, 23 nL of library compound or DMSO controls was transferred to the assay plates by a pintool station (Kalypsys, San Diego, CA), followed by addition of 1 ul of T3 (1 nM, final concentration in the wells) to stimulate TR transactivation. The assay plates were incubated at 37 C for 23.5 h, and then 1 uL of CellTiter-Fluor reagent (Promega, Madision, WI) of measuring cytotoxicity was added to each well using a Bioraptr Flying Reagent Dispenser (FRD) workstation (Beckman Coulter, Indianapolis, IN, USA). The plates were incubated at 37C and 5% CO2 for additional 30 min, and fluorescence intensity was measured by a ViewLux plate reader (PerkinElmer, Shelton, CT).
Background: qHTS replaces the single test concentration by a dilution series.
In the case of `OC[C@@H](O)[C@H](O)[C@@H](O)[C@@H](O)CO`, the Potency result was “inactive”.

In the case of `CC(=O)c1ccc2c(c1)CCCC2`, the Potency result was “inactive”.

Turning to `CC(C)(C)c1ccc(C=O)cc1`, the Potency entry was “inactive”.

In the case of `O=S1(=O)CCCC1`, the Potency entry is “inactive”.

For the molecule `CCCCOC(=O)C(C)OC(=O)CCC` (stereo not given), the Potency entry is “inactive”.

On to `NS(=O)(=O)c1ccc(Cl)c(S(N)(=O)=O)c1`, for which the Potency result is “inactive”.

Take `CCOC(=O)C(C)(C)C`: the Potency result is “inactive”.

On to `O=C(Nc1cccc(C2=NCCN2)c1)Nc1cccc(C2=NCCN2)c1`, for which the Potency result was “inactive”.

On to `Nc1cc(S(=O)(=O)O)ccc1S(=O)(=O)O`, for which the Potency entry was “inactive”.

Turning to `CCN1CN(CC)CN(CC)C1`, the Potency result is “inactive”.

For the molecule `CO[Si](CCCCl)(OC)OC`, the Potency entry was “inactive”.

`C[C@@H]1C[C@H]2[C@@H]3C[C@H](F)C4=CC(=O)C=C[C@]4(C)[C@@]3(F)[C@@H](O)C[C@]2(C)[C@@]1(O)C(=O)CO`: the Potency result is “inactive”.

For the molecule `Cc1cccc(NC(=S)N(C)C)c1`, the Potency entry was “inactive”.

Turning to `OCCCCCCCl`, the Potency result is “inactive”.

With `CCCCCCCCOC(C)=O`, the Potency entry is “inactive”.

Consider `CCCCC(C)C(=O)O` (stereo not given), for which the Potency result is “inactive”.

`CC(Cl)COP(=O)(OCC(C)Cl)OCC(C)Cl` (stereo not given): the Potency entry was “inactive”.

In the case of `O=P(O)(O)OCC(O)CO` (stereo not given), the Potency entry was “inactive”.

In the case of `CCOc1ccc(NC(=O)OC(C)C)cc1OCC`, the Potency result was “inactive”.

For the molecule `CCCCOC(=O)C(=O)OCCCC`, the Potency entry is “inactive”.

As to `CN[C@@H]1[C@@H](O)[C@@H](O[C@@H]2[C@H](O)[C@H](O[C@H]3OC(CN)=CC[C@H]3N)[C@@H](N)C[C@H]2N)OCC1(C)O` (stereo not given in full), the Potency result is “inactive”.

For the molecule `CN=C(NC#N)NCCSCc1csc(N=C(N)N)n1`, the Potency result was “inactive”.

Consider `Cc1cc(C)cc([N+](=O)[O-])c1`, for which the Potency result was “inactive”.

Regarding `COc1cc2c(Nc3ccc(Br)cc3F)ncnc2cc1OCC1CCN(C)CC1`, the Potency is 4.73 µM (active).

With `CN[C@@H]1[C@H](O)[C@H](NC)[C@H]2O[C@@]3(O)C(=O)C[C@@H](C)O[C@H]3O[C@@H]2[C@H]1O`, the Potency result was “inactive”.

In the case of `O=CN1CCOCC1`, the Potency entry was “inactive”.

On to `C=CCOC(=O)c1ccc(C(=O)OCC=C)c(C(=O)OCC=C)c1`, for which the Potency entry was “inactive”.

As for `CC(=O)OCC(=O)[C@@]1(O)[C@H](OC(C)=O)C[C@H]2[C@@H]3CCC4=CC(=O)C=C[C@]4(C)[C@@]3(F)[C@@H](O)C[C@@]21C`, the Potency entry was “inactive”.

On to `Cc1nc(C)nc(N2C[C@@H](C)N(c3ccnc([C@@H](C)O)n3)[C@@H](C)C2)n1`, for which the Potency entry is “inactive”.

For the molecule `Cc1nc([N+](=O)[O-])cn1-c1ccc([N+](=O)[O-])cc1`, the Potency entry is “inactive”.

With `C=C[Si](C)(C)O[Si](C)(C)C=C`, the Potency result was “inactive”.

In the case of `COC(=O)CCC(=O)O`, the Potency entry was “inactive”.

In the case of `C=CCOc1c(Br)cc(C(C)(C)c2cc(Br)c(OCC=C)c(Br)c2)cc1Br`, the Potency entry was “inactive”.

Turning to `C[Si]1(C)N[Si](C)(C)N[Si](C)(C)N1`, the Potency entry was “inactive”.

With `CO[Si](CCCS)(OC)OC`, the Potency entry was “inactive”.

Consider `C[C@H]1O[C@H](O[C@H]2[C@H](O)[C@@H](O)[C@@H](O[C@H]3[C@H](O)[C@@H](O)[C@H](O)O[C@@H]3CO)O[C@@H]2CO)[C@H](O)[C@@H](O)[C@@H]1N[C@H]1C=C(CO)[C@@H](O)[C@H](O)[C@H]1O`, for which the Potency result is “inactive”.

Turning to `CCCCOC(=O)[C@@H](C)Oc1ccc(Oc2ccc(C(F)(F)F)cn2)cc1`, the Potency entry is “inactive”.

As for `CC(C)COC(=O)CCCCC(=O)OCC(C)C`, the Potency entry was “inactive”.

In the case of `CCC(O)C(C)(C)C` (stereo not given), the Potency entry was “inactive”.

As to `O=C(COCCOCCOCC(=O)Nc1c(I)cc(I)c(C(=O)O)c1I)Nc1c(I)cc(I)c(C(=O)O)c1I`, the Potency result was “inactive”.

For the origin of these results see PubChem BioAssay (Tox21).
